Sampled rows, rich in hits. Any-hit rate of the full collection: about 5.4%.
p53 reactivation: re-activators of mutant p53; AID 504706; H1299 p53-A138V BP100-luciferase reporter, luminescence, 24 h; Potency, µM (series often up to 92.2 µM), for the others: at the highest dose activity change, positive = activation, usual class: activators; 320,000 tested, 0.063% active; further: potency means the concentration at half of the fitted maximal effect; % of control where 0% means no effect; nearly all actives have a fitted effect of over 45% in size
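H1299 (p53-null), stable ts p53-A138V + BP100-Luc; 1000 cells/well, Opti-MEM/10% FBS; cpd 4 pt, 1:5; 24 h, 37 deg C, 5% CO2; detection reagent 10 min RT; luminescence.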
VP16 counter: Gal4-VP16 reporter inhibition counter-screen; Drosophila S2 Gal4-VP16 UAS-luciferase, luminescence, 20 h; 310,000 tested, 3.5% active; AID 2546; Potency, µM (top dose mostly 53.6 µM), for inactives: at the top dose activity, negative = inhibition, hits mostly inhibitors;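 further: Gal4-VP16 expression switched on by copper sulfate through the metallothionein promoter; potency means the concentration at half of the fitted maximal effect; on the % scale 0 is the no-effect control and ±100 the full control effect; nearly all actives have a fitted effect of over 50% in size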
CtBP-E1A blk: inhibitors of CtBP/E1A interaction | 340,000 tested, 0.49% active | activity change, % (test concentration not listed) | AlphaScreen GST-E1A/His-CtBP binding, 1536-well; stronger effect = lower value; in the data active means activity change below about -65%; inconclusive means mostly about -30% to -63%; further: on the % scale 0 is the no-effect control and ±100 the full control effect
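GST-E1A and His-tagged CtBP (125 nM each as 5X stock) were preincubated with pin-transferred compound for 2 h at 37 °C in the dark, then glutathione donor and nickel acceptor beads were added for 1 h before AlphaScreen reading.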
RORg inh: ROR gamma (mouse) transcription inhibition. P51450. Drosophila S2 Gal4-RORgamma UAS-luciferase reporter, 20 h. Potency, µM (top dose mostly 53.6 µM), without a hit: at the highest dose activity change, negative = inhibition, actives largely listed as inhibitors. 310,000 tested, 5.4% active; further: potency means the concentration at half of the fitted maximal effect; on the % scale 0 is the no-effect control and ±100 the full control effect; nearly all actives have a fitted effect of over 60% in size
Target sequence (P51450 whole entry, looked up, the tested form may be a part): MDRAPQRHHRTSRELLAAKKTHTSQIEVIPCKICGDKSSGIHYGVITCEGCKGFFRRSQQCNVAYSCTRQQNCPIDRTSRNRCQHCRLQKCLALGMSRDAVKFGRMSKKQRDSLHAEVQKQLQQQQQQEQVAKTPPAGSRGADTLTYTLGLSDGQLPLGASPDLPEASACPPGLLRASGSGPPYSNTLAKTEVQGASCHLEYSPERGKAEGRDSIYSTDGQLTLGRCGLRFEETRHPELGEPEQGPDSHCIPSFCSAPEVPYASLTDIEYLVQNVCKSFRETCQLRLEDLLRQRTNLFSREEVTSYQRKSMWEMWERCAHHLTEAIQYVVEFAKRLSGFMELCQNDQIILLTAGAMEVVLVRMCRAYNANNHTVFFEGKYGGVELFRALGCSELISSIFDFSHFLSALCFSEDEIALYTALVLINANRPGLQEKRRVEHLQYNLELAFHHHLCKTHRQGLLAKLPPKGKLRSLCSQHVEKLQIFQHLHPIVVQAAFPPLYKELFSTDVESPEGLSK
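Read-out: Photinus luciferase luminescence; inhibitors lower reporter signal. Insect Schneider cells with Gal4-ROR gamma fusion under metallothionein promoter, UAS reporter; 700 uM final copper sulfate induction, 20 hr, ambient temperature.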
Six1-Eya2 inh: blocks human Six1 binding to Eya2; activity change, % (no concentration beside the values); AlphaScreen GST-Six1/His-Eya2 binding, biochemical; stronger effect = lower value; 360,000 tested, 0.56% active; Q15475+O00167; in the data active means activity change below about -65%; inconclusive means mostly about -30% to -63%; further: on the % scale 0 is the no-effect control and ±100 the full control effect
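Homogeneous AlphaScreen proximity assay pairing GST-Six1 with His-tagged Eya2 (added as 5X mix: 250 nM and 500 nM) in 50 mM Tris pH 8.0, 300 mM NaCl, 1 mM TCEP. Glutathione donor and nickel acceptor beads; 1 h, 37 °C, dark.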
* marks the source's active call; other numbers are inactive results; ? = inconclusive; . = no result given; [ ] = dose if it differs, or a comment. Unless noted, the call rests on the fitted dose curve; in most records, active means well fitted curve in the direction sought with a large enough effect; inconclusive means small, poorly fitted or top-dose-only effect, or another doubt; inactive means no such curve, though single readings can be large; an effect the other way counts as inactive or inconclusive.

SMILES	p53 reactivation	VP16 counter	CtBP-E1A blk	RORg inh	Six1-Eya2 inh
CNC(=S)Nc1cc(Cl)ccc1Oc1ccccc1	-6.5%	?	16.8	14.1µM*	16.6
Cc1ccc(C)c(C(=O)Nc2cc(C)nn2-c2nc(C)cc(C)n2)c1	4.0%	?	-16.3	0.501µM*	-4.3
O=C(Nc1nnc(SCc2ccc(F)cc2)s1)c1ccc2c(c1)C(=O)N(c1ccccc1Cl)C2=O	6.2%	1.1%	0.7	13.2%	-2.5
C[C@@H](c1ccccc1)N1C(=O)[C@@H]2[C@H]3C(=CC[C@H]2C1=O)C(=O)[C@H]1O[C@H]1[C@H]3O	.	?	.	3.55µM*	.
NS(=O)(=O)c1ccc(-n2nncc2-c2ccco2)cc1	1.7%	10.3%	1.8	-2.3%	-2.1
Cc1nc([N+](=O)[O-])c(Br)n1Cc1ccc(Cl)c(Cl)c1	-8.0%	?	.	7.08µM*	5.4
O=C1C=CC(=O)c2c(O)c(N3CCN(CCOCCO)CC3)c(Br)c(O)c21	.	.	-25.8	.	-69.3*
S=C(NCCc1ccccc1)Nc1ccc(Br)cc1	?	?	1.8	5.01µM*	5.4
O=C(NC(=S)Nc1ccccc1N1CCCCC1)c1ccc(F)cc1Cl	13.3%	3.16µM*	5.7	4.47µM*	-16.2
COCCCNC(=S)Nc1cc(C)c(C)cc1C	1.0%	35.5µM*	-0.3	7.08µM*	4.0
Cc1cccnc1NC(=S)Nc1ccc(Br)cc1Cl	7.3%	7.08µM*	.	2.51µM*	-9.4
COc1ccc(CCNC(=O)COC(=O)c2sc(C)nc2C)cc1	-6.2%	.	.	.	0.9
CCOc1ccccc1C(=O)NCC(=O)NNC(=O)c1csc(N2CCOCC2)n1	.	.	-3.2	.	-0.2
N#CC(C#N)=NNc1ccc(S(=O)(=O)N2CCCCC2)cc1	5.2%	22.4µM*	9.5	?	-18.2
CN(C)c1ccc(NC(=S)c2ccc3ccccc3n2)cc1	23.0%	?	.	6.31µM*	-2.7
O=C(CSCc1ccc(Cl)cc1)N/N=C/c1ccccc1	-1.5%	-6.7%	1.2	9.4%	0.3
CC(C)(C)C1=Nn2c(nnc2-c2ccco2)SC1	-4.0%	2.0%	-6.8	-18.3%	-3.5
CC(C)C1C(=O)N(Cc2cn(CCC3OCCO3)nn2)CCS(=O)(=O)N1Cc1ccc(-c2ccc(F)cc2Cl)cc1 (stereo unspecified)	.	.	-2.0	.	-1.8
CC(C)n1c(O)c(N=NC(=O)C2COc3ccccc3O2)c2ccccc21 (stereo unspecified)	-6.3%	25.2%	-4.4	?	-24.6
Fc1ccc(/C=N/NC(=S)NCCc2ccccc2)cc1F	1.5%	8.91µM*	-1.9	7.08µM*	1.1
Cc1c(NC(=S)NC(=O)Cc2ccccc2)cccc1C(=O)O	26.0%	-3.0%	6.6	1.3%	0.4
CC(C)(C)c1ccc(C(=O)NC(=S)NCC2CCCO2)cc1 (stereo unspecified)	25.4%	5.62µM*	-9.9	2.24µM*	3.6
COc1cc(/C=C2/SC(=O)NC2=O)ccc1OCc1ccccc1	16.5%	?	?	?	-13.7
c1ccc(-c2nc(-c3ccncc3)no2)cc1	.	-17.1%	2.3	17.1%	12.3
COc1ccc(-n2c(-c3ccc(Cl)cc3Cl)n[nH]c2=S)c(OC)c1	7.5%	6.31µM*	1.0	3.98µM*	-0.8
SMILES	p53 reactivation	VP16 counter	CtBP-E1A blk	RORg inh	Six1-Eya2 inh
CCN1/C(=C/C=C/c2oc3ccc(-c4ccccc4)cc3[n+]2CC)Oc2ccc(-c3ccccc3)cc21	-12.1%	0.355µM*	18.8	12.6µM*	11.9
COc1ccccc1/C=C\C=N\n1c(-c2ccc(Cl)cc2Cl)n[nH]c1=S	7.2%	10µM*	-18.1	7.94µM*	-10.6
COc1ccc(C2CC(=O)Oc3cc(C)cc(C)c32)cc1 (stereo unspecified)	-1.5%	-13.9%	4.5	35.3%	0.0
O=C1N/C(=N\N=C\c2ccccn2)SC1Cc1cccc(SC(F)F)c1 (stereo unspecified)	3.0%	3.16µM*	-12.9	1.78µM*	-0.4
CNC(=S)/N=C(\Nc1ccc(C)cc1)c1ccccc1	12.7%	15.8µM*	-2.4	2.51µM*	-5.3
CS(=O)(=O)N1CCC(C(=O)Nc2cc(Cl)c(Cl)cc2Cl)CC1	?	8.5%	6.0	29.3%	4.5
CC(=O)N1CCC[C@@]2(CCN(Cc3cc(C(F)(F)F)cc(C(F)(F)F)c3)C2)C1	.	-12.8%	.	0.8%	.
CCCCC(CC)COCC1CO1 (stereo unspecified)	.	-15.9%	.	-1.0%	.
c1ccc(CN2C3=NCCN3c3ccccc32)cc1	-5.3%	-5.3%	-11.9	-21.7%	1.7
NCCC[C@@H](CC(=O)N[C@@H]1CCNC[C@H]1C(=O)N[C@H](CC(=O)N[C@@H](CCC(=O)O)CC(=O)O)Cc1ccccc1)NC(=O)C[C@H](Cc1c[nH]c2ccccc12)NC(=O)[C@@H]1CCCC[C@H]1N	.	2.0%	.	-1.2%	.
O=C1CSc2cc(Cl)ccc2N1	.	.	6.6	.	-4.2
C=C(Br)Cn1c(CC(C)C)nc2ccccc21	4.1%	-6.2%	-2.3	35.5µM*	7.8
CN(C)/C=N/c1nc2ccc3c(c2s1)CCCC3	26.8%	-4.9%	-7.6	10µM*	-1.9
CNC(=S)N/N=C/c1cccc(OCc2ccccc2F)c1	15.6%	4.47µM*	0.9	2.24µM*	-13.6
O=[N+]([O-])c1ccc(CCO)cc1	.	2.7%	.	4.4%	.
Cc1noc(-c2ccc(CSCCC(=O)O)cc2)c1NC(=O)OC(C)c1ccccc1Cl (stereo unspecified)	.	-11.0%	.	-1.2%	.
Cc1cc(NC(=O)CN2CCOCC2)n(-c2nc3ccccc3s2)n1	.	0.6%	2.5	3.55µM*	-0.2
O=C(Nc1nc(-c2nc3ccccc3s2)cs1)C1CC1	?	?	-13.5	5.62µM*	0.9
CCc1nccn1CCC(=O)NC1CC(C)(C)Cc2c1cnn2-c1cccc(F)c1 (stereo unspecified)	-6.7%	1.9%	-2.7	10.9%	-0.1
Cc1cc(NC(=O)COc2cccc([N+](=O)[O-])c2)no1	-3.7%	-12.9%	-0.6	-25.7%	1.5
Cc1cc2nc3c(=O)[nH]c(=O)[nH]c3nc2c([N+](=O)[O-])c1N	3.5%	-0.3%	-82.1*	15.7%	-83.7*
Cc1ccccc1NC(=O)N1CCCC(c2nc(-c3ccc(F)cc3)no2)C1 (stereo unspecified)	2.8%	2.3%	-1.4	0.3%[10 µM]	-3.2
CCN(CC(=O)Nc1c(C(=O)OC)[nH]c2ccc(Cl)cc12)c1ccc2c(c1)OCO2	3.6%	-1.9%	-21.4	44.9%	?
S=C(Nc1ccc(Cl)cc1Cl)Nc1ccccc1Oc1ccccc1	6.1%	?	-1.9	10µM*	-6.5
CCC/C=C(\CCC)C(NC(=O)c1ccco1)c1ccc(C(=O)OC)cc1 (stereo unspecified)	.	-6.1%	.	5.4%	.
CN1/C(=C\C(=O)c2cccnc2)C(C)(C)c2ccccc21	3.7%	21.8%	.	18.0%	3.2

Source: PubChem BioAssay (National Center for Advancing Translational Sciences (NCATS))
